The record followed here is PubChem BioAssay (EPA / NIEHS).

Inconclusive results are not listed. Calls of active or inactive are those of the source. The calls were made as follows: active = hit-call score of the fitted dose curve at least 0.9, where 1 is the maximum; inconclusive = response in the unintended direction; inactive = score below 0.9.

One may read the AC50 as the concentration giving half of the maximal activity seen.

Sequence of zebrafish Thyroid Hormone Receptor beta (TRb), thrb (gene 30607) (Q9PVE4 whole entry, looked up, the tested form may be a part): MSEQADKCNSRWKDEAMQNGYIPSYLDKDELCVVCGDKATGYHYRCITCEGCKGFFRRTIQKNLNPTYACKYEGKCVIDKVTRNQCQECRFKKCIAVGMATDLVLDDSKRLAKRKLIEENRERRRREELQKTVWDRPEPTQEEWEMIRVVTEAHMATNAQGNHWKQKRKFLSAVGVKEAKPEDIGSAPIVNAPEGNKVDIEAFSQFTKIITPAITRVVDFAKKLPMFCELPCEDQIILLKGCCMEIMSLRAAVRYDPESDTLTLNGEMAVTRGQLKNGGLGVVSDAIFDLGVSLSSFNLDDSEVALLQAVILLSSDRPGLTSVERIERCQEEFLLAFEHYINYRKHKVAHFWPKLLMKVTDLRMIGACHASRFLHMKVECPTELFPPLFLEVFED
Sequence of human Thyroid hormone Receptor beta (TRb), THRB (gene 7068) (P10828 whole entry, looked up, the tested form may be a part): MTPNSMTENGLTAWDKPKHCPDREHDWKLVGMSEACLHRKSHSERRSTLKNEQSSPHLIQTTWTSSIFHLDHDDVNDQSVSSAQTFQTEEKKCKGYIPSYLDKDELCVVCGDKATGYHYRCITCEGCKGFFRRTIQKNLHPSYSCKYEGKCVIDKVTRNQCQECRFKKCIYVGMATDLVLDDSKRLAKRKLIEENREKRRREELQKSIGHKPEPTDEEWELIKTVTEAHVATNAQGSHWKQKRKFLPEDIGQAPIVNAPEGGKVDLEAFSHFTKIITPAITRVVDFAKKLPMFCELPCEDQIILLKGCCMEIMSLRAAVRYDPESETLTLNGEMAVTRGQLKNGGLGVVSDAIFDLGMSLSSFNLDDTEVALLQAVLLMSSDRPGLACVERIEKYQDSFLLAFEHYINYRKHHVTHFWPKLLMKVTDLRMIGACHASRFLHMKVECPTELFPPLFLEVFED

In one assay the target is human Thyroid hormone Receptor beta (TRb), THRB (gene 7068) (UniProt P10828). The assay can be described thus: ATG_hTRb_XSP1: Attagene TRANS-FACTORIAL Multi-Species (XSP1) HepG2 Assay for human Thyroid hormone Receptor beta (TRb) (AID 2283808). An outline of the steps:
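HepG2 cells transiently transfected with reporter units driving GAL4-UAS reporters for chimeric NR-Gal4 proteins; 24 h chemical exposure with 3 nM 6-alpha-fluorotestosterone present. Reporter mRNA quantified by RT-PCR and capillary electrophoresis, gain of signal versus DMSO.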
`CCCN(CCC)c1c([N+](=O)[O-])cc(S(N)(=O)=O)cc1[N+](=O)[O-]`: the AC50 was 9.26 µM (active).

On to `C=CC1(C)OC(=O)N(c2cc(Cl)cc(Cl)c2)C1=O` (stereo not drawn), for which the AC50 is 67.6 µM (active).

Regarding `CCOP(=S)(OCC)SCn1c(=O)oc2cc(Cl)ccc21`, the outcome was inactive.

On to `CCCCNC(=O)OCC#CI`, for which the compound was classed as inactive.

Turning to `COc1ccc(C(c2ccc(OC)cc2)C(Cl)(Cl)Cl)cc1`, the call was inactive.

As to `CCCCC(CC)COC(=O)c1ccccc1C(=O)OCC(CC)CCCC` (stereo not drawn), the half-maximal activity concentration (AC50) is 100 µM (active).

`CO/C=C(/C(=O)OC)c1ccccc1Oc1cc(Oc2ccccc2C#N)ncn1`: the compound was called inactive.

Take `C#CCOS(=O)OC1CCCCC1Oc1ccc(C(C)(C)C)cc1` (stereo not drawn): the result was inactive.

Regarding `COC(=O)N(OC)c1ccccc1COc1ccn(-c2ccc(Cl)cc2)n1`, the AC50 is 3.33 µM (active).

In the case of `CCCCOC(=O)c1ccccc1C(=O)OCCCC`, the result was inactive.

A further assay concerns the target zebrafish Thyroid Hormone Receptor beta (TRb), thrb (gene 30607) (UniProt Q9PVE4). The experiment in a line: ATG_zfTRb_XSP1: Attagene TRANS-FACTORIAL Multi-Species (XSP1) HepG2 Assay for zebrafish Thyroid Hormone Receptor beta (TRb) (AID 2283809). An outline of the steps:
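HepG2 cells transiently transfected with multiplexed GAL4-UAS reporter units expressing chimeric zebrafish TRb–Gal4. Dosed 24 h with 3 nM 6-alpha-fluorotestosterone present; reporter mRNA measured by RT-PCR, HpaI digestion and capillary electrophoresis; gain of signal versus DMSO.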
Take `CON(C)C(=O)Nc1ccc(Cl)c(Cl)c1`: the outcome was inactive.

In the case of `CCCN(CCC)c1c([N+](=O)[O-])cc(S(N)(=O)=O)cc1[N+](=O)[O-]`, the concentration at half-maximal activity (AC50) was 9.16 µM (active).

For `C=CC1(C)OC(=O)N(c2cc(Cl)cc(Cl)c2)C1=O` (stereo not drawn), the AC50 was 51.6 µM (active).

`CCOP(=S)(OCC)SCn1c(=O)oc2cc(Cl)ccc21`: the AC50 was 49.8 µM (active).

With `COc1ccc(C(c2ccc(OC)cc2)C(Cl)(Cl)Cl)cc1`, the compound was classed as inactive.

`CC(C)(C)c1ccc(CSc2cnn(C(C)(C)C)c(=O)c2Cl)cc1`: the compound was classed as inactive.

On to `CC(C)Oc1cc(-n2nc(C(C)(C)C)oc2=O)c(Cl)cc1Cl`, for which the compound was called inactive.

As to `CCCCC(CC)COC(=O)c1ccccc1C(=O)OCC(CC)CCCC` (stereo not drawn), the concentration at half-maximal activity (AC50) was 100 µM (active).

In the case of `CO/C=C(/C(=O)OC)c1ccccc1Oc1cc(Oc2ccccc2C#N)ncn1`, the compound was classed as inactive.

Regarding `COP(=S)(OC)Oc1nc(Cl)c(Cl)cc1Cl`, the compound was classed as inactive.

`C#CCOS(=O)OC1CCCCC1Oc1ccc(C(C)(C)C)cc1` (stereo not drawn): the call was inactive.

Turning to `COC(=O)N(OC)c1ccccc1COc1ccn(-c2ccc(Cl)cc2)n1`, the call was inactive.

In the case of `CCCCOC(=O)c1ccccc1C(=O)OCCCC`, the result was inactive.
